Five compounds from the supplement of paper PMC9694430 can be followed below.

Holding throughout (assay): thermal shift delta Tm vs DMSO control; higher = stronger stabilization (binding)
Holding throughout (details): 12.5 µM; protein concentration 2 µM

One assay has as its system LOC_OS01G57100-cb003. In short, it runs like this: (§1)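 Purified, E. coli-expressed rice kinase domain constructs were tested by differential scanning fluorimetry in 96-well plates: 19.5 μl of 2 μM kinase in 100 mM potassium phosphate pH 7.5, 150 mM NaCl, 10% glycerol, 5 × SYPRO Orange, plus compound in DMSO. Fluorescence was read from 25°C to 95°C at 0.05°C/s. Melting temperatures came from Boltzmann fits, and the shift is the triplicate mean relative to protein with DMSO alone.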

A further assay deals with LOC_OS01G60330-cb001. An outline of the steps:
as §1

The test system of the next assay is LOC_OS01G60700-cb002. In short, it runs like this:
as §1

The next assay relates to LOC_OS01G63280-cb003. An outline of the steps:
as §1

Another assay deals with LOC_OS01G67340-cb003. An outline of the steps:
as §1

The next assay has as its system LOC_OS01G70970-cb002. In short, it runs like this: as §1
The test system of a further assay is LOC_OS02G07810-cb001. In short, it runs like this:
as §1

In a further assay the test system is LOC_OS02G08530-cb003. In short, it runs like this: as §1
For the next assay, the system named is LOC_OS02G14120-cb001. An outline of the steps: as §1
The test system of a further assay is LOC_OS02G17970-cb001. In short, it runs like this: as §1
Another assay has as its system LOC_OS02G45750-cb003. In short, it runs like this: as §1
A further assay concerns LOC_OS02G54510-cb004. In short, it runs like this:
as §1

Another assay relates to LOC_OS03G04050-cb001. In short, it runs like this:
as §1

The subject of a further assay is LOC_OS03G12390-cb001. An outline of the steps: as §1
The test system of a further assay is LOC_OS03G27990-cb004. An outline of the steps: as §1
The test system of another assay is LOC_OS03G50450-cb001. An outline of the steps: as §1
A further assay deals with LOC_OS03G50810-cb003. An outline of the steps: as §1
The subject of a further assay is LOC_OS04G35114-cb001. An outline of the steps:
as §1

For the next assay, the system named is T1, LOC_OS04G38480-cb003.
T1 sequence (whole entry): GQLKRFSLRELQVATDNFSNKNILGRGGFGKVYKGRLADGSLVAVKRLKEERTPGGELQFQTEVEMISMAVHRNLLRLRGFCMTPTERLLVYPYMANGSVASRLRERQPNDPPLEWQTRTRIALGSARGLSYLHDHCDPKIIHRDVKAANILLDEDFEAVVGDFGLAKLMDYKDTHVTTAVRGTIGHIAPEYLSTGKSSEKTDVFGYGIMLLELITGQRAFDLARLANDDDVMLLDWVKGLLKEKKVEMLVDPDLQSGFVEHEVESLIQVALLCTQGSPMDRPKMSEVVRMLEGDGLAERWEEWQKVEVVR
In short, it runs like this:
as §1

Another assay deals with T2, LOC_OS04G41100-cb001.
T2 sequence (whole entry): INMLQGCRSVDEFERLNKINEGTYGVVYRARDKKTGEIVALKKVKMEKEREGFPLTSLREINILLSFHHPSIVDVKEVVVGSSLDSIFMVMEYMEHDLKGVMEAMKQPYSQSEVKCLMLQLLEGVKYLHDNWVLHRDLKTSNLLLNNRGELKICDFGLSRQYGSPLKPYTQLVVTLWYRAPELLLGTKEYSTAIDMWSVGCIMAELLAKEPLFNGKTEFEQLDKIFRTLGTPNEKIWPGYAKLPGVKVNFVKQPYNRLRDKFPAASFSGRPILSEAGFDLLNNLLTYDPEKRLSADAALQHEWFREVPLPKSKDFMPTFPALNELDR
In short, it runs like this:
as §1

Turning to `Cc1ccc(NC(=O)Nc2cc(C(F)(F)F)ccc2F)cc1Nc1ccc2c(c1)NC(=O)/C2=C\c1ccc[nH]1`, the “thermal shift delta Tm” value in the assay with LOC_OS01G57100-cb003 stood at 2.33 °C; in the assay on LOC_OS01G60330-cb001, 1.66 °C; with LOC_OS01G60700-cb002 it was 0.91 °C; in the assay on LOC_OS01G63280-cb003, 2.05 °C; with LOC_OS01G67340-cb003, 1.55 °C; with LOC_OS01G70970-cb002, 1.83 °C. The “thermal shift delta Tm” value was 3.74 °C in the assay on LOC_OS02G07810-cb001; -2.7 °C in the assay on LOC_OS02G08530-cb003; 0.57 °C in the assay with LOC_OS02G14120-cb001; 1.85 °C in the assay with LOC_OS02G17970-cb001; 0.48 °C in the assay on LOC_OS02G45750-cb003; -0.12 °C in the assay on LOC_OS02G54510-cb004. Also, the “thermal shift delta Tm” value in the assay on LOC_OS03G04050-cb001 was 1.3 °C; with LOC_OS03G12390-cb001, 1.34 °C; in the assay with LOC_OS03G27990-cb004, 0.77 °C; with LOC_OS03G50450-cb001 it was 1.31 °C; in the assay with LOC_OS03G50810-cb003, 1.99 °C; with LOC_OS04G35114-cb001, -0.61 °C. Further, the “thermal shift delta Tm” value with LOC_OS04G38480-cb003 was -1.28 °C; in the assay on LOC_OS04G41100-cb001 it was 0.8 °C.
For `CCS(=O)(=O)N1CC(CC#N)(n2cc(-c3ncnc4[nH]ccc34)cn2)C1`, the “thermal shift delta Tm” value with LOC_OS01G57100-cb003 came out at 2.25 °C; in the assay with LOC_OS01G60330-cb001, 0.75 °C; in the assay on LOC_OS01G60700-cb002, 1.26 °C; in the assay with LOC_OS01G63280-cb003, 1.3 °C; with LOC_OS01G67340-cb003, 0.81 °C; in the assay on LOC_OS01G70970-cb002, 0.39 °C. The “thermal shift delta Tm” value was found to be 0.37 °C in the assay on LOC_OS02G07810-cb001; 1.89 °C in the assay with LOC_OS02G08530-cb003; 4.11 °C in the assay with LOC_OS02G14120-cb001; 0.86 °C with LOC_OS02G17970-cb001; 2.13 °C in the assay with LOC_OS02G45750-cb003; 1.15 °C in the assay on LOC_OS02G54510-cb004. For the same compound, the “thermal shift delta Tm” value stood at 0.77 °C in the assay on LOC_OS03G04050-cb001; 1.62 °C in the assay with LOC_OS03G12390-cb001; 0.66 °C in the assay with LOC_OS03G27990-cb004; 1.09 °C in the assay on LOC_OS03G50450-cb001; 0.62 °C with LOC_OS03G50810-cb003; 1.29 °C in the assay on LOC_OS04G35114-cb001. For the same compound, the “thermal shift delta Tm” value in the assay with LOC_OS04G38480-cb003 turned out to be 0.44 °C; with LOC_OS04G41100-cb001, 0.43 °C.
Turning to `Cc1ccc(C(=O)Nc2cccc(C(F)(F)F)c2)cc1Nc1nc(-c2cccnc2)nc2c1cnn2C`, the “thermal shift delta Tm” value with LOC_OS01G57100-cb003 is 2.35 °C; with LOC_OS01G60330-cb001, 2.86 °C; with LOC_OS01G60700-cb002, 1.11 °C; in the assay on LOC_OS01G63280-cb003, 0.24 °C; with LOC_OS01G67340-cb003, 0.79 °C; in the assay on LOC_OS01G70970-cb002, 0.92 °C. Besides, the “thermal shift delta Tm” value worked out at 1.8 °C with LOC_OS02G07810-cb001; 1.77 °C in the assay on LOC_OS02G08530-cb003; 0.87 °C with LOC_OS02G14120-cb001; 2.02 °C in the assay with LOC_OS02G17970-cb001; 0.71 °C with LOC_OS02G45750-cb003; 1.84 °C with LOC_OS02G54510-cb004. Further, the “thermal shift delta Tm” value amounted to 0.36 °C with LOC_OS03G04050-cb001; 1.07 °C in the assay on LOC_OS03G12390-cb001; 0.25 °C in the assay with LOC_OS03G27990-cb004; 0.79 °C in the assay on LOC_OS03G50450-cb001; 0.32 °C in the assay on LOC_OS03G50810-cb003; 0.29 °C in the assay on LOC_OS04G35114-cb001. The entries for the “thermal shift delta Tm” value in the assay on LOC_OS04G38480-cb003 and in the assay on LOC_OS04G41100-cb001 were 0.47 °C and 0.58 °C, respectively.
As to `CCN(CC)CCCCNc1ncc2cc(-c3cc(OC)cc(OC)c3)c(NC(=O)NC(C)(C)C)nc2n1`, the “thermal shift delta Tm” value was 0.87 °C in the assay with LOC_OS01G57100-cb003; 0.35 °C in the assay with LOC_OS01G60330-cb001; 0.92 °C in the assay with LOC_OS01G60700-cb002; 0.87 °C in the assay with LOC_OS01G63280-cb003; 0.05 °C with LOC_OS01G67340-cb003; 0.05 °C in the assay with LOC_OS01G70970-cb002. The “thermal shift delta Tm” value with LOC_OS02G07810-cb001 is 0.72 °C; with LOC_OS02G08530-cb003, 0.6 °C; with LOC_OS02G14120-cb001, -0.08 °C; in the assay with LOC_OS02G17970-cb001, 0.18 °C; in the assay on LOC_OS02G45750-cb003 it was 1.08 °C; in the assay with LOC_OS02G54510-cb004, 0.28 °C. For the same compound, the “thermal shift delta Tm” value in the assay with LOC_OS03G04050-cb001 worked out at 0.67 °C; with LOC_OS03G12390-cb001, 0.06 °C; in the assay on LOC_OS03G27990-cb004 it was 0.5 °C; in the assay with LOC_OS03G50450-cb001, 0.93 °C; with LOC_OS03G50810-cb003, 0.47 °C; in the assay with LOC_OS04G35114-cb001, 0.79 °C. Besides, the “thermal shift delta Tm” value was determined as 0.83 °C in the assay on LOC_OS04G38480-cb003 and 0.46 °C in the assay with LOC_OS04G41100-cb001.
In the case of `O=c1cc(-c2ccccc2)oc2c(O)c(O)ccc12` [7,8-Dihydroxyflavone], the “thermal shift delta Tm” value was 5.23 °C in the assay on LOC_OS01G57100-cb003; -0.01 °C in the assay with LOC_OS01G60330-cb001; 3.2 °C in the assay with LOC_OS01G60700-cb002; 1.34 °C in the assay on LOC_OS01G63280-cb003; 0.96 °C in the assay with LOC_OS01G67340-cb003; -0.06 °C in the assay on LOC_OS01G70970-cb002. Further, the “thermal shift delta Tm” value in the assay on LOC_OS02G07810-cb001 is 2.73 °C; with LOC_OS02G08530-cb003 it was 1.59 °C; with LOC_OS02G14120-cb001, 0.71 °C; in the assay with LOC_OS02G17970-cb001, 3.29 °C; in the assay on LOC_OS02G45750-cb003 it was 1.01 °C; in the assay on LOC_OS02G54510-cb004, 0.54 °C. Besides, the “thermal shift delta Tm” value in the assay with LOC_OS03G04050-cb001 was 1.54 °C; with LOC_OS03G12390-cb001, 0.5 °C; in the assay on LOC_OS03G27990-cb004 it was 0.49 °C; with LOC_OS03G50450-cb001, 0.77 °C; with LOC_OS03G50810-cb003 it was 0.46 °C; in the assay on LOC_OS04G35114-cb001, -0.74 °C. The “thermal shift delta Tm” value in the assay with LOC_OS04G38480-cb003 is 0.33 °C; in the assay on LOC_OS04G41100-cb001 it was -0.06 °C.
